Test results taken from PubChem BioAssay AID1069 (NMMLSC, 2008).
The source made the active and inactive calls.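 How the source made its calls: active means high combined rank on largest and smallest cell-count-weighted shift across three tests, rank score above 45, floors 50 and 25 (some results past the limit were not filed as active); inactive means the rest.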

Assay: activators of LNCaP cell differentiation, retest, confirmation, side scatter shift, flow cytometry (AID 1069);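 further: LNCaP human prostate cancer cells in low-serum medium with charcoal-stripped FBS; percent of cells with raised granularity gated so DMSO controls show 10%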
Settings: 4 d, at 100 µM, stronger effect = higher value

Structure (SMILES)	side scatter shift
CCN(CC)CCNC(=O)c1ccc(N2CCCCC2)c(NS(=O)(=O)c2ccc(C)cc2)c1	17.6% (inactive)
Cc1onc(-c2ccccc2Cl)c1C(=O)N(C)C1CCCCC1	16% (inactive)
CCOC(=O)C1=C(C)N=c2s/c(=C\c3ccncc3)c(=O)n2C1c1ccc2c(c1)OCO2 (configuration not stated)	47.1% (inactive)
CN(C)c1ccc(-c2nn3c(-c4ccc(Cl)cc4Cl)nnc3s2)cc1	50% (inactive)
CN1CCN(c2cc3c(c4c2[nH]c2ccccc24)C(=O)CC(C)(C)C3)CC1	16.1% (active)
CN(CC(=O)Nc1ccc2c(c1)OCCO2)S(=O)(=O)c1cccc2cccnc12	16.8% (inactive)
COc1cc(C(=O)NCc2nnc(SCC(=O)NCc3ccccc3)o2)cc(OC)c1OC	9.6% (inactive)
O=C(CSc1nc2c(c(=O)n1-c1ccc(F)cc1)SCC2)NCC1CCCO1 (configuration not stated)	19.8% (inactive)
Cc1cc(NC(=O)c2noc3c2CCc2ccccc2-3)n(-c2ccccc2)n1	21.9% (inactive)
COc1ccc(-c2cc(C(F)(F)F)nc(N3CCN(c4ccc(F)cc4)CC3)n2)cc1OC	22.3% (inactive)
CCN1CCN(C(c2cccs2)C(C)NS(=O)(=O)c2ccc(Br)cc2)CC1 (configuration not stated)	82.4% (inactive)
Cn1c(=O)cc(SCC(=O)NCCCN2CCN(c3ccccc3F)CC2)c2ccccc21	70.5% (active)
CCOC(=O)c1cc2c(=O)n3ccccc3nc2n(CCCOC)c1=NC(=O)c1cccnc1	9.9% (inactive)
Cn1cc(CNC(=O)C2c3ccccc3Oc3ccccc32)cn1	7.3% (inactive)
Cn1c(C(=O)NCCCN2CCN(c3ccccc3F)CC2)cc2c(=O)n(C)c3ccccc3c21	20% (inactive)
CCN1CCN(c2cc(C)c3cc(NC(=O)c4ccc(Br)o4)ccc3n2)CC1	2.8% (active)
Cc1ccccc1-c1nc(CN2CCC(C(=O)NCCC3=CCCCC3)CC2)c(C)o1	9.1% (inactive)
CCn1c(SCC(=O)Nc2ccccc2F)nc2c(c1=O)SC(C)C2 (configuration not stated)	8% (inactive)
Cc1oc(-c2ccccc2F)nc1CN1CCC(C(=O)NCc2cccnc2)CC1	8.3% (inactive)
Cc1ccccc1-c1nc(CN2CCC(C(=O)NCc3cccnc3)CC2)c(C)o1	36.9% (inactive)
COc1ccccc1CNC(=O)C1CCN(Cc2nc(-c3cccc(Cl)c3)oc2C)CC1	33.3% (inactive)
Cc1ccc(OCC(O)Cn2c(=N)n(CCN3CCCCC3)c3ccccc32)cc1 (configuration not stated)	23.1% (active)
